# Laboratory results taken from PubChem BioAssay (NCI).
# About 79,000 compounds went through this panel and 15% of them were active in at least one assay; those are over-represented in the sample as a whole. A number with no mark means an inactive call. Calls of active or inactive are those of the source. Cut-off read from the data, not from the text of the source: active = growth inhibition above about 70%; inactive = the rest.
# Columns and labels:
# [1] = NCI Yeast Anticancer Drug Screen. Data for the rad50 strain (AID 155);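 note: 0% = growth of vehicle-only cultures of the same strain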; settings: S. cerevisiae rad50 strain growth inhibition; at 50.0 µM; active compounds read high
# Summary of the method: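 Inhibition values express reduced yeast growth in compound-treated cultures relative to vehicle-treated controls.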
# [2] = NCI Yeast Anticancer Drug Screen. Data for the mec2-1 strain (AID 157); settings: S. cerevisiae mec2-1 strain, at 50.0 µM, active compounds read high
# Summary of the method: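 mec2-1 yeast strain, carrying an alteration in DNA damage repair or cell cycle control, was exposed to compounds; growth inhibition was measured relative to vehicle-treated controls.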
# [3] = NCI Yeast Anticancer Drug Screen. Data for the sgs1 mgt1 strain (AID 161);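 note: 0% = growth of cultures given vehicle only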; settings: S. cerevisiae sgs1 mgt1 strain, at 50.0 µM, active compounds read high
# Summary of the method: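 Yeast cells carrying a defined DNA-repair defect were exposed to test compounds. Growth inhibition was measured relative to vehicle-treated controls.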
# [4] = NCI Yeast Anticancer Drug Screen. Data for the cln2 rad14 strain (AID 165);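 note: 0% = growth equal to vehicle treated cultures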; settings: S. cerevisiae cln2 rad14 strain, at 50.0 µM, active compounds read high
# Summary of the method: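 Yeast carrying cln2 and rad14 alterations (cell cycle control and DNA damage repair) were exposed to compounds. Growth inhibition was measured against vehicle-treated controls.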
# [5] = NCI Yeast Anticancer Drug Screen. Data for the bub3 strain (AID 167); settings: S. cerevisiae bub3 mutant strain, at 50.0 µM, active compounds read high
# Summary of the method: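 Steps: expose the mutant yeast strain to compound; grow alongside vehicle-treated cultures; measure growth; express inhibition against the vehicle cultures.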
# [6] = NCI Yeast Anticancer Drug Screen. Data for the mlh1 rad18 strain (AID 175); settings: S. cerevisiae mlh1 rad18 strain growth inhibition; at 50.0 µM; active compounds read high
# Summary of the method: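 Growth inhibition of the yeast strain was measured after compound exposure and expressed relative to vehicle-treated controls. The strain carries defined defects in DNA damage repair.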
Compound,growth inhibition [1],growth inhibition [2],growth inhibition [3],growth inhibition [4],growth inhibition [5],growth inhibition [6]
CCCCCCCCCCCCCCCC/C=C\CCCCCCCCCCCCCCCCC,-7.8%,-18.1%,-0.85%,17.3%,2.25%,-13.1%
C/C(CC(O)(C(F)(F)Cl)C(F)(F)Cl)=N\NC(N)=S,29.9%,-3.05%,0.1%,20.1%,-0.55%,25.2%
CCC1(c2ccc(N3C(=O)c4cc(OC)c(OC)cc4C3=O)cc2)CCC(=O)NC1=O (stereo unspecified),-6.25%,7.65%,-7.25%,-16.1%,-16%,-32.8%
COc1ccc(Br)cc1C=Nc1ccccc1,14.9%,3.05%,19.2%,-8.05%,9.05%,4.85%
Cn1c2c(c3ccccc31)=NN1CCN=C1N=2,11.2%,-2.95%,-0.15%,-28.2%,17.2%,4%
O=C(O)c1nc2nc(Cl)c(Cl)nc2[nH]1,-22.7%,-30.4%,-19.7%,21.9%,-37.8%,9.4%
Nc1ccc(S(=O)(=O)Nc2ccc([N+](=O)[O-])cn2)cc1,-28.4%,-43%,17.2%,17%,-20.4%,-15.6%
COc1ccc(-c2c(N)nc(=S)[nH]c2C(=O)O)cc1,-8.65%,9.85%,-9.15%,-21.2%,8.75%,-17.7%
OCC(CO)=C1c2ccccc2-c2ccccc21,11%,-6.2%,-8.15%,-28.8%,-1.5%,5.55%
O=S(=O)(O)c1cccc2nsnc12,-0.35%,-2.05%,-3.6%,13.1%,9.5%,-1.3%
CO/C(=N\N=C\c1cc(OC)ccc1OC)c1ccncc1,0.6%,-13.2%,-23.6%,10.7%,-38.8%,-11.2%
O=C1/C(=C/C=C/c2ccccc2)CCC1CNc1ccc(Br)cc1 (stereo unspecified),-20.2%,-11.7%,-17.8%,16.9%,-15.4%,9.5%
OCc1ccc(O)c(CO)n1,-8.85%,-26.3%,-3.35%,5.4%,-20.6%,7.55%
C=C1CC(Cn2cc(C)c(=O)[nH]c2=O)(c2ccc(-c3ccccc3)cc2)OC1=O (stereo unspecified),8.9%,-5.35%,38.6%,37.7%,29.5%,47.1%
O=C(Nc1cccc(Cl)c1)Nc1ccc(Sc2ccc(Cl)cc2)o1,55.1%,7%,70.6% (active),29.9%,47.6%,69.8%
COc1ccc(C(=O)C(C(=O)CCC(=O)Nc2ccc(Cl)c(Cl)c2)c2ccc(OC)cc2)cc1 (stereo unspecified),-9.65%,1.7%,-11.3%,-8.6%,18.6%,-17.9%
CCCCCCCCCCCCCCCCCC(=O)CCCCCCCCCCCCCCCCC,-17.3%,-21.7%,-6.65%,13.8%,-6.2%,-16.7%
C/C(=N\n1cc(-c2ccccc2)nc1N)c1ccccc1,-2.8%,4.2%,6%,13.5%,20.6%,13.1%
CN(C)c1ccc(/C=C(\NC(=O)c2ccccc2)c2nn(C)c(=O)o2)cc1,-15.8%,-4.8%,-11.1%,-20.9%,-1.4%,-22.6%
O=C1CSC(c2ccc(Br)cc2)N1c1nncs1 (stereo unspecified),-2.75%,19.6%,18.2%,-9.95%,6.6%,23.3%
NC(CC1C=CC=CC1)C(=O)O (stereo unspecified),0.6%,3.15%,8.35%,-6%,-4.05%,-4.85%

Compound,growth inhibition [1],growth inhibition [2],growth inhibition [3],growth inhibition [4],growth inhibition [5],growth inhibition [6]
CCOC(=O)/C=C(/OCC)c1cccc(Cl)c1,9.4%,-5.95%,13.8%,16.3%,39.4%,-1.85%
CCOC(=O)/C=C/C1(CCOC(C)=O)CCCCC1,12.8%,-27.8%,-2.9%,21%,-4%,14.9%
COc1cc2c3c(c1)nc(C)n3C(=O)C(C)S2 (stereo unspecified),-26.8%,-46.9%,-22.9%,12.3%,11.3%,-22%
C=CCn1c(SCc2ccccc2)nccc1=O,25.1%,-10.8%,16.9%,-33%,7.15%,8.9%
CCCN(CCCCC(NC(C)=O)C(=O)NCc1ccccc1)C(=O)NC (stereo unspecified),-26.9%,-27.8%,-13.1%,17.9%,-18.9%,-14.5%
CCOC(=O)C/C(C(=O)O)=C(\C)c1ccc2ccccc2c1,-10.4%,18.1%,20.9%,1.15%,-2.25%,-0.85%
COc1ccccc1N/C(=C\C(=O)C(=O)NC12CC3CC(CC(C3)C1)C2)c1ccccc1,11.4%,2.55%,8.65%,2.25%,3.75%,14.2%
CC1=NNC(=O)CC1C(O)c1ccc(F)cc1 (stereo unspecified),-33.5%,1.4%,-10.1%,-2.35%,0%,-1.85%
CCOC(=O)CNC(=O)C(Cc1ccccc1)NC(=O)c1ccccc1[N+](=O)[O-] (stereo unspecified),22.8%,14.3%,16%,15.8%,-1.25%,15.8%
COC(=O)C1C(=O)C=C(C)C(C(=O)OC)C1c1ccccc1 (stereo unspecified),7.7%,-4.2%,6.15%,-5.85%,12.5%,0.25%
O=C(O)CCn1cnc2c(=S)nc[nH]c21,-23.2%,-23.1%,-28.4%,-3.05%,-54.6%,-16.5%
C=CCOC1OC(CS(=O)(=O)O)C(OC(C)=O)C(OC(C)=O)C1OC(C)=O (stereo unspecified),17.9%,4.2%,-1.1%,21.6%,-2.75%,15.9%
O=C1N(Cc2ccccc2)[C@H]2CS(=O)(=O)C[C@@H]2N1Cc1ccccc1,0.9%,4.1%,8.75%,-10%,0.85%,12.7%
CCCC(C)OS(=O)(=O)c1ccc(C)cc1 (stereo unspecified),13%,-6.55%,0.75%,-36.5%,8.85%,5.05%
COC/C=C\COC,3.45%,5%,17.6%,-2.15%,-6.3%,22.1%
CCCCCCCCCCCCCCCCCC(=O)N/N=C/c1ccc(O)cc1,-22.3%,-12.4%,-16.2%,-61.2%,-6.2%,1.85%
S=C(NCCS)Nc1ccccc1,-0.6%,-11.4%,-2.15%,-46.6%,41.8%,13.3%
O=C1C(=S)Nc2c(F)cccc21,21.6%,51.4%,24.2%,39.6%,29.6%,31.9%
COc1ccc(-n2c(=O)c(N=Nc3ccccc3Cl)c(O)n(-c3ccccc3OC)c2=S)cc1,22.4%,4.65%,33.2%,-33.1%,2.2%,3.2%
Cc1ccc(CN(C)N=Nc2ccc(C#N)cc2)cc1,2.55%,34.2%,45.6%,12.1%,65.3%,6.7%
